Test results from PubChem BioAssay (NCI).
This is part of a sample that, as a whole, favours compounds with a hit. Of some 83,000 tested, about 20% had one in any assay.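 Each cell line was grown in a 96-well plate and treated with one concentration of compound for 48 hours. Values below 10 were considered active.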 Unmarked numbers belong to inactive results. Activity calls are given as the source filed them.

Test system: HL-60(TB) leukemia
Assay: NCI-60 one-dose screen, 48 h (100 = growth as untreated, 0 = no growth, -100 = all killed)
Details: 10 µM unless noted

Row | Structure (SMILES) | growth
1 | Cn1c(=O)c2nc3c(=O)n(C)c(=O)n(C)c3nc2n(C)c1=O | 85.1%
2 | O=C(CCCCCCN1CC(=O)N2[C@@H](c3ccccc3Cl)c3[nH]c4ccccc4c3C[C@H]2C1=O)NO | 55%
3 | O=C(Nc1ccc(N2CCNCC2)cn1)c1[nH]ncc1Nc1ncnc2sc3c(c12)CCC3 | 74%
4 | CCCCCCCCCCCCCCNCc1ccccc1 | 51.9%
5 | O=C(Nc1ccccc1Cl)c1ccc(NC2=C(Cl)C(=O)N(C3CCCCC3)C2=O)cc1 | -36.7% [30 µM] (active)
6 | CCc1c2c(nc3ccc(OC(=O)N4CCC(N5CCCCC5)CC4)cc13)-c1cc3c(c(=O)n1C2)COC(=O)[C@]3(O)CC | -14% (active)
7 | COc1ccc(N(C)c2ncnc3occ(C)c23)cc1 | -34.9% (active)
8 | Oc1cc2ccccc2c(-c2c(O)c(O)cc3ccccc23)c1O | 19.8%
9 | O=C1/C(=C\c2c[nH]c3ccccc23)c2ccccc2N1c1c(Cl)cccc1Cl | -7.81% (active)
10 | COc1ccc(/C=C/c2nc(N3CCOCC3)c3cc(F)c(F)cc3n2)cc1OC | -2.81% (active)
11 | C=C1C(=O)O[C@H]2[C@H]1CC/C(COC(=O)c1cc3ccccc3o1)=C\CC[C@@]1(C)O[C@@H]21 | -2.94% (active)
12 | O=S(O)c1cc(Cl)cc(Cl)c1OCc1ccccc1 | 109%
13 | CC[C@H](CC[C@@H](C)[C@H]1CC[C@H]2[C@@H]3CC=C4C[C@@H](OCCc5nn[nH]n5)CC[C@]4(C)[C@H]3CC[C@]12C)C(C)C | 103%
14 | O[C@@H](c1cc(C(F)(F)F)nc2c(C(F)(F)F)cccc12)[C@H]1CCCCN1 | 59.4%
15 | O=C(NOC(=O)c1ccccc1)c1ccccc1 | 87.1%
16 | COc1ccc(Sc2[nH]c(C(C)=O)c3ccccc23)cc1 | 23.3%
17 | Oc1c(CNCCNCc2cc(Cl)cc(Cc3ccccc3)c2O)cc(Cl)cc1Cc1ccccc1 | -0.262% (active)
18 | Nc1nc(SCc2cccc([N+](=O)[O-])c2)c2[nH]cnc2n1 | 94.9%
19 | CN(C)c1ccc(/C=C\C2=[N+](C)c3ccccc3C2(C)C)cc1 | 22.9%
20 | COc1cccc(-c2nc(-c3ccc(NC(=O)C(C)C)cc3)[nH]c2-c2ccnc(Br)c2)c1 | -23.4% (active)

Row | Structure (SMILES) | growth
21 | Fc1ccc(Cc2ccc(F)cc2)cc1 | 103%
22 | O=C(/C=C\c1cccc([N+](=O)[O-])c1)/C=C/c1cccc([N+](=O)[O-])c1 | 123%
23 | Cc1noc(C)c1CSc1ccccc1C(=O)N1CCN(c2cccc(C(F)(F)F)c2)CC1 | 74.4%
24 | COc1cc(-c2nc3sccn3c2-c2ccnc(NCCNS(=O)(=O)c3ccc(F)cc3)n2)ccc1F | -17.4% (active)
25 | CC(C)(C)OC(=O)NC(CSCc1ccccc1)C(=O)ON1C(=O)CCC1=O (stereo not given) | 70.9%
26 | COc1cccc(C(=O)Nc2ccc(CN3CCc4nc5cc(OC)c(OC)cc5cc43)cc2)c1 | 60%
27 | COc1ccc(C(OCC2OC(n3ccc(NC(=O)c4ccccc4)nc3=O)C(O)C2O)(c2ccccc2)c2ccccc2)cc1 (stereo not given) | 22.9%
28 | COCCOCCOCCOCCOc1ccc2c(c1)C(=O)c1nc3ncccc3c(=O)n1-2 | -64.6% (active)
29 | C=CCCC1(C)NC(=O)NC1=O (stereo not given) | 97.7%
30 | Cc1cc(Cl)ccc1Nc1nc(C(F)(F)F)ccc1C(=O)N/N=C/c1c(Cl)cccc1Cl | -26.8% (active)
31 | OC(c1cc2cc(Cl)c(Cl)cc2c2cc(C(F)(F)F)ccc12)C1CCCCN1 (stereo not given) | -21% (active)
32 | CCNC(=O)C1CCCN1C(=O)C(CCCN=C(N)N)NC(=O)C(CC(C)C)NC(=O)C(CC(C)C)NC(=O)C(Cc1ccc(O)cc1)NC(=O)C(CO)NC(=O)C(Cc1c[nH]c2ccccc12)NC(=O)C(Cc1cnc[nH]1)NC(=O)C1CCC(=O)N1 (stereo not given) | 113%
33 | COc1cnc2c(c1)C(=O)c1c-2n(CCCN2CCCC2)c(=O)c2cc(Cl)ccc12 | 27.9%
34 | CCOC(=O)/C(=C/c1ccc([N+](=O)[O-])cc1)C(=O)c1ccccc1 | -20.8% (active)
35 | O=C(NS(=O)(=O)c1ccccc1)n1cc(-c2ccncc2)c(-c2cc(O)cc(Cl)c2)n1 | 103%
36 | CCCCCCC(C)N(CC(C)(C)O)C(=O)c1ccc([N+](=O)[O-])cc1 (stereo not given) | 95.7%
37 | COC(=O)[C@]12CC[C@@H](C)[C@H](C)[C@@H]1C1=CC[C@@H]3[C@@]4(C)C(C=O)=C[C@@](C)(COC(=O)c5ccco5)[C@@H]4C(=O)C[C@@]3(C)[C@]1(C)CC2 | 10.1%
38 | O=C(/C=C/c1ccccc1)c1ccc2ccccc2c1 | 56.1%
39 | COc1ccccc1N1CCN(CC(O)COc2c(Br)c(Br)c(Br)c3c2OC(C)(C)C3)CC1 (stereo not given) | 10.3%
40 | C#CC[C@@H]1C[C@]2(C)[C@H]3CC[C@@H]4[C@H]5[C@H](C(=C)C)CC[C@]5(C(=O)O)CC[C@@]4(C)[C@]3(C)CC[C@H]2C(C)(C)[C@H]1O | 44.2%
